From PubChem
Rows were chosen to be rich in hits. Some 4.3% of all compounds tested hit in one or more screens of this group.
FAS TE block: FAS thioesterase (human) inhibition. inhibition, % at 15 µM. recombinant FAS-TE, OMFH fluorogenic substrate, fluorescence endpoint. 0.67% of 360,000 active. P49327;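 active = compounds whose normalised, plate-corrected inhibition of enzyme fluorescence in the single-dose primary screen is 50% or more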;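 note: 0% = DMSO with enzyme and 100% = substrate without enzyme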
Target sequence (P49327 whole entry, looked up): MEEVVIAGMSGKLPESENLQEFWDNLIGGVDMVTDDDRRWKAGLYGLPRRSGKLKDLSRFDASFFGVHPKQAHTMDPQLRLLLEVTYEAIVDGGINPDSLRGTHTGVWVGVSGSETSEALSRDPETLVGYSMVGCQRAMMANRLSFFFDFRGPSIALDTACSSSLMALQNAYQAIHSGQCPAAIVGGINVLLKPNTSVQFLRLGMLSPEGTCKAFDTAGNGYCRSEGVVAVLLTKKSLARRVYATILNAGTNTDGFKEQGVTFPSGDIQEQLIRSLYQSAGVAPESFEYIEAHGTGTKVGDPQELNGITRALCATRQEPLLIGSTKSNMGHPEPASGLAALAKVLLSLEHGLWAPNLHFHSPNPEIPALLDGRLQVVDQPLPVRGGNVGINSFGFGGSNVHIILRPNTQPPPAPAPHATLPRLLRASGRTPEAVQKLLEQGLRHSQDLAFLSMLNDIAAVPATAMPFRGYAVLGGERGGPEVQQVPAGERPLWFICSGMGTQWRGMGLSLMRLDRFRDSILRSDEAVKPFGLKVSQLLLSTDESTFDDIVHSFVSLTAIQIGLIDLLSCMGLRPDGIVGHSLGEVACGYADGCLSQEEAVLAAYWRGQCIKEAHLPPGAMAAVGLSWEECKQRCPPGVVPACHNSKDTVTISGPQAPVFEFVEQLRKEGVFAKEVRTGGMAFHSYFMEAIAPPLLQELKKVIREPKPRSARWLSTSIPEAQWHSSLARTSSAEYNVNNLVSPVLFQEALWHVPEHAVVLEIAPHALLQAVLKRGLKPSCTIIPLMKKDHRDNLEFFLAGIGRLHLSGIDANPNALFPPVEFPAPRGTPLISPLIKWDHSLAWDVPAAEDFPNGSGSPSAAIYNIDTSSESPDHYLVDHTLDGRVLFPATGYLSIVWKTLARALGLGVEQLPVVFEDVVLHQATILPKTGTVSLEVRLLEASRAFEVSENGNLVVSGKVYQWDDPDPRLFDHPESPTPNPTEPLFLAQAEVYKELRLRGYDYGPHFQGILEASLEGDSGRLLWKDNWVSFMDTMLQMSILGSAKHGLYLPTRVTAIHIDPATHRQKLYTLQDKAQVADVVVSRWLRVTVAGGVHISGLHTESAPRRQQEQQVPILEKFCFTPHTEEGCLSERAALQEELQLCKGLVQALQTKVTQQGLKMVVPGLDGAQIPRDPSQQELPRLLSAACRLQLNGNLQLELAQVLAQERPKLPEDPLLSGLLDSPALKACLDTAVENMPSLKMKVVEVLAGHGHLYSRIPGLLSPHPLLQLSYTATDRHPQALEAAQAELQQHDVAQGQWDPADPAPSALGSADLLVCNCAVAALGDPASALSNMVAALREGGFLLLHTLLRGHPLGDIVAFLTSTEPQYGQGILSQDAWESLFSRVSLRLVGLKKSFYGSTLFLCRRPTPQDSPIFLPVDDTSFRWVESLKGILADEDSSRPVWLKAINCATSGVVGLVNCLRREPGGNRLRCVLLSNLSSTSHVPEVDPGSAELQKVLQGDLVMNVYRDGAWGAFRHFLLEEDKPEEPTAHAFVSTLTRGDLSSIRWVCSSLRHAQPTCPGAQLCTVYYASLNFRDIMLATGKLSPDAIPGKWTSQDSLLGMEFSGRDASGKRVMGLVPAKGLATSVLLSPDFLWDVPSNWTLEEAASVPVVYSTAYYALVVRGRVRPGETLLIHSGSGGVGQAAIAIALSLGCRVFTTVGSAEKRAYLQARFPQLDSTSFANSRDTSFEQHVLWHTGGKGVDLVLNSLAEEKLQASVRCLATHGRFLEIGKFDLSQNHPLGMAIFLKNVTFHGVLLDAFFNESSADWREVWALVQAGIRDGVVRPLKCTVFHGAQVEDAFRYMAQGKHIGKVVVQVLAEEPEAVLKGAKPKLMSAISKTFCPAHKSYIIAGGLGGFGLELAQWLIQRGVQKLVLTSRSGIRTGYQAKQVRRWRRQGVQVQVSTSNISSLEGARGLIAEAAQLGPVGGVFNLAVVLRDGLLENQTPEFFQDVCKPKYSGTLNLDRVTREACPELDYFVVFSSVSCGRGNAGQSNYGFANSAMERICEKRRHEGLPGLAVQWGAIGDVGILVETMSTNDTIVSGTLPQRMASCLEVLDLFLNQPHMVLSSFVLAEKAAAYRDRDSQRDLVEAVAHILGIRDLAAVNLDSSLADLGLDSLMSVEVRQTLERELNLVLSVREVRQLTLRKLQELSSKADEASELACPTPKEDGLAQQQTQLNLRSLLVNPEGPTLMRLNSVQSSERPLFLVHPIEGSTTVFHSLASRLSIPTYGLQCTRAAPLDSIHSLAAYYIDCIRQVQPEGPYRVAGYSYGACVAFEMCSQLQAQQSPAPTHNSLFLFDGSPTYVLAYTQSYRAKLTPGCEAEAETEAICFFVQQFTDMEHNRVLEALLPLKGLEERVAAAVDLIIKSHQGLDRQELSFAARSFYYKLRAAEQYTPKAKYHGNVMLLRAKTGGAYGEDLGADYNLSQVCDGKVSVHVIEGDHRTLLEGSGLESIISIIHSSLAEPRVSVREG
NadD block: inhibitors of Staphylococcus aureus NadD; purified NadD enzyme, colorimetric absorbance read-out; inhibition, % at 20 µM; 0.78% of 360,000 active; AID 602399; in the data active = inhibition above about 26%
rCAG RNA binder: molecules binding r(CAG) RNA repeats | r(CAG) RNA repeat, TO-PRO-1 dye displacement fluorescence | 1.3% of 370,000 active | inhibition, % at 3 µM | AID 651821;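 active = inhibition above the plate cutoff, the mean of all test compounds on that plate plus 3 SD, cut at about 35% in these data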;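 note: 0% = DMSO alone and 100% = 100 µM mitoxantrone as full dye displacement; higher means more dye released from RNA so lower well fluorescence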
NR3A LBD binder: modulators (binders) of human NR3A ligand-binding domain; NR3A LBD differential scanning fluorimetry, Tm shift; 0% = protein alone, 100% = glycine-bound protein; Tm shift relative to glycine control, % at 25 µM; 2.5% of 340,000 active; AID 1259313;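 active = melting temperature shift of at least 10% of the positive control shift, at one fixed dose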
Starred values were filed as active, the others as inactive; . = no result shown.

SMILES | FAS TE block | NadD block | rCAG RNA binder | NR3A LBD binder
CC1CCN(S(=O)(=O)c2ccc(NC(=O)[C@@H]3CCCC[C@@H]3C(=O)O)cc2)CC1 | 0 | -3 | 14 | 0
COc1ccc(/C=N/NC(=O)Cn2nc([N+](=O)[O-])cc2C)c(OC)c1OC | 0 | -2 | -5 | -1
CCOc1cc(N2CCOCC2)c(OCC)cc1NC(=O)COC(=O)[C@@H]1CCCN1S(=O)(=O)c1ccccc1F | 5 | 2 | -8 | -1
COCCCN1C(=O)[C@H](CC(=O)N2CCCC2)[C@]2(C(=O)OC)CCCCC=C12 | . | . | 3 | .
O=C(Nc1ccc2oc(=O)ccc2c1)c1ccc(-c2ccccc2[N+](=O)[O-])o1 | 2 | -5 | 2 | 30*
Cc1ccc(S(=O)(=O)Nc2ccc(NC(=O)c3cccs3)cc2)cc1 | 12 | 0 | 11 | 18*
O=C(Nc1ccc(Cl)cc1)Nc1csc([N+](=O)[O-])c1 | 33 | -1 | 15 | 33*
CC(C)C(=O)N1CCC2(CC1)Oc1ccc(Cl)cc1C(=O)C21CC(c2ccccc2)=NO1 (centres undefined) | 57* | 7 | 0 | 1
O=S(=O)(Nc1ccc(S(=O)(=O)Nc2ccccc2)cc1)c1ccccc1 | -1 | 1 | 23 | 1
O=C(Nc1ccc2oc(=O)ccc2c1)c1ccc(-c2ccc(Cl)cc2)o1 | -7 | 25 | 6 | 27*
O=C(NS(=O)(=O)c1ccccc1)c1cccc(Br)c1 | -5 | -3 | 4 | 21*
Oc1c(C=C2N=c3ccccc3=N2)sc(=S)n1-c1ccc(F)cc1 | -9 | -1 | 4 | 9
COc1ccc2[nH]cc(CCNS(=O)(=O)c3ccc(NC(C)=O)cc3)c2c1 | -2 | -6 | -1 | 1
Cc1ccc(-c2cc(C(=O)Nc3ccc(S(=O)(=O)N4CC(C)OC(C)C4)cc3)[nH]n2)c(O)c1 (centres undefined) | -3 | 3 | 12 | 30*
OCc1cn(-c2ccccc2)nc1-c1ccc(Br)cc1 | 23 | -7 | 6 | 34*
COc1cccc(C(=O)Nc2nnc(S(=O)(=O)N3CCCC3)s2)c1 | 0 | -1 | 24 | -3
CC(Oc1ccc(Cl)cc1Cl)c1nc(-c2ccc(NC(=O)c3cccnc3)cc2)no1 (centres undefined) | 20 | -2 | -1 | 12*
Cc1ccc(-c2nnc(SCC(=O)Nc3ccc4c(c3)OCCO4)n2-c2ccc(C)cc2)cc1 | . | . | 9 | .
O=C(OCc1cn(Cc2cccc(F)c2F)nn1)N1CCOCC1 | . | . | 0 | .
CCN(CC)Cc1c(C(=O)N/N=C/c2ccc(OCc3ccccc3C)cc2)nnn1-c1nonc1N | 25 | 6 | 4 | 33*
COc1ccccc1NC(=O)N(C)C[C@H]1OCc2cn(nn2)CCCC(=O)N([C@H](C)CO)C[C@@H]1C | . | . | 2 | .
O=C(NCC1CCN(C(=O)C(=O)c2cccs2)CC1)c1ccc2c(c1)OCO2 | . | . | 2 | .
O=C(CNCc1ccccc1[N+](=O)[O-])N1CCC2(CC1)OCCO2 | . | . | 6 | .
O=C(NCCO)C1(C(=O)C2CC2)CC(c2ccccn2)=NO1 (centres undefined) | . | . | 0 | .
NS(=O)(=O)c1ccc(NC(=O)c2ccc(-c3ccccc3)cc2)cc1 | -4 | 29 | 20 | 2
SMILES | FAS TE block | NadD block | rCAG RNA binder | NR3A LBD binder
CC(C)CNS(=O)(=O)/C=C/c1ccccc1CNC(=O)OC(C)(C)C | . | . | 0 | .
C/C(=N/NS(=O)(=O)c1ccc(C)cc1C)c1c[nH]c2ccccc12 | 5 | 2 | 18 | 11*
Nc1c(C(=O)N2CCOCC2)cnn1Cc1ccccc1 | . | . | 5 | .
CCN(CC)C(=O)CC[C@H]1CC[C@]2(CCCN(c3ccccc3)C2)O1 | . | . | 4 | .
O=C(CCCCCNC(=O)c1ccccc1)N/N=C/c1ccco1 | -12 | -1 | 1 | 2
Brc1ccc(-c2noc(C3CCCCC3)n2)cc1 | 17 | 0 | -1 | 14*
C[C@H]1[C@@H]2C[C@@]3(O[C@H](c4ccccn4)N=C3C[C@@H]1c1ccccc1)N(Cc1ccncc1)C2=O | . | . | 2 | .
O=C(CNC(c1ccccc1)c1ccccc1)Nc1ccccc1-c1ccccc1 | 33 | 6 | 3 | 17*
O=C(CCCCn1c(=O)c2ccccc2n(Cc2ccc(Cl)cc2)c1=O)NCc1ccco1 | 11 | -3 | -2 | 14*
CCCN(C(=O)c1cn(CCC)c2ccccc12)c1ccc(Oc2cccnc2)cc1 | . | . | 2 | .
CC(C)CC(=O)N1CCc2cc(S(=O)(=O)N(C)Cc3ccco3)ccc21 | . | . | 3 | .
CCOc1ccc(/C=N/NC(=O)CC(=O)Nc2ccc(Cl)c(Cl)c2)cc1 | 0 | -3 | 9 | 20*
O=C(NCCc1ccccc1)OCc1cn(Cc2ccc(F)cc2)nn1 | . | . | 2 | .
C#CCOCCOCCOCCNc1nc(N2CCN(C(=O)CCCCCCCCCCNC(=O)[C@H]([C@@H](C)CC)n3cc(CCCCN=C(N)N)nn3)CC2)nc(N2CCN(C(=O)CCCCCCCCCCNC(=O)[C@@H]([C@H](C)O)n3cc(C)nn3)CC2)n1 | -96 | 40* | . | 3
CC(=O)c1cc(-c2ccc([N+](=O)[O-])cc2)c(=O)n2c1CCC2 | . | . | 4 | .
O=C(Cc1cccc2ccccc12)NC(NC(=S)Nc1ccccc1Cl)C(Cl)(Cl)Cl (centres undefined) | 6 | 21 | 18 | 19*
O=S(=O)([O-])C(c1ccccc1)[n+]1ccccc1 (centres undefined) | -9 | 3 | -1 | 21*
COc1cc(NC(=O)c2ccc(OC)c([N+](=O)[O-])c2)ccc1NC(=O)c1cccs1 | -9 | -1 | 3 | 38*
COC(=O)[C@]12C[C@H](CC(=O)NCc3cccc(C(F)(F)F)c3)C(=O)N(Cc3ccccc3)C1=C[C@H](C(C)C)O[C@@H]2C1CC1 | . | . | 1 | .
Cc1ccc(NC(=O)Nc2cccc3ccccc23)cc1 | -1 | 0 | 1 | -11
COC(=O)c1ccc(NC(=O)C(=O)N2CCN(C(=S)Nc3ccc(C)cc3)CC2)cc1 | 1 | -4 | 4 | 11*
Cc1cc(Cl)ccc1N=c1ssnc1Cl | -2 | 28 | 7 | 24*
Clc1cccc(CSc2ncnc3sc4c(c23)CCCC4)c1 | . | . | 3 | .
Nc1nc(-c2ccccc2)cn1N | 0 | -1 | 6 | 11*
O=C(NCCc1ccccc1F)c1cc2ccccn2n1 | . | . | -1 | .
SMILES | FAS TE block | NadD block | rCAG RNA binder | NR3A LBD binder
COc1ccc(-c2c(C#Cc3ccsc3)c3cc(-c4ccc5cc[nH]c5c4)ccc3n2C)cc1 | 17 | 22 | 14 | 12*
N#C/C(=C\c1ccc(F)cc1)c1nc(-c2ccco2)cs1 | 42 | -2 | 6 | 24*
O=[N+]([O-])c1ccc(S(=O)(=O)Nc2cccc(-c3ccc(N4CCOCC4)nn3)c2)cc1 | 17 | 3 | 11 | 72*
O=C(COc1ccc(Cl)cc1)Nc1nc(-c2ccc(S(=O)(=O)N3CCOCC3)cc2)cs1 | 63* | 24 | 9 | -3
O=C1C=CC(=O)N1c1ccccc1N1C(=O)C=CC1=O | -3 | 3 | 4 | 0
CCN1CCN(CCC(=O)Nc2ccc(Br)cc2)CC1 | -3 | -1 | -5 | 10*
COCc1cc(N2CCN(C(=O)OC(C)(C)C)C[C@H]2C)ccc1N1CC[C@H](O)C1 | . | . | 6 | .
CC(/C=C1\SC(=O)N(CC(=O)Nc2cccc(O)c2)C1=O)=C\c1ccccc1 | 20 | -2 | 28 | 19*
O=C(NC(c1ccc(Cl)cc1)c1cc(Cl)c2cccnc2c1O)c1cccnc1 (centres undefined) | -2 | 47* | 0 | -7
